Laboratory results published in PubChem BioAssay.

The molecules below were run against Focal adhesion kinase 1 (Homo sapiens) (UniProt Q05397) (assay: PTK2 protein binding on printed compound slides – biochemical, small-molecule microarray, 635/667 nm fluorescence, BSA, DTT, primary screen (AID 1130;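 also: composite of spot emission at 667 nm and signal to noise over triplicate slides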)). Conditions: 635 nm fluorescence, higher = more signal.
Focal adhesion kinase 1 (Homo sapiens), sequence (Q05397 whole entry, looked up): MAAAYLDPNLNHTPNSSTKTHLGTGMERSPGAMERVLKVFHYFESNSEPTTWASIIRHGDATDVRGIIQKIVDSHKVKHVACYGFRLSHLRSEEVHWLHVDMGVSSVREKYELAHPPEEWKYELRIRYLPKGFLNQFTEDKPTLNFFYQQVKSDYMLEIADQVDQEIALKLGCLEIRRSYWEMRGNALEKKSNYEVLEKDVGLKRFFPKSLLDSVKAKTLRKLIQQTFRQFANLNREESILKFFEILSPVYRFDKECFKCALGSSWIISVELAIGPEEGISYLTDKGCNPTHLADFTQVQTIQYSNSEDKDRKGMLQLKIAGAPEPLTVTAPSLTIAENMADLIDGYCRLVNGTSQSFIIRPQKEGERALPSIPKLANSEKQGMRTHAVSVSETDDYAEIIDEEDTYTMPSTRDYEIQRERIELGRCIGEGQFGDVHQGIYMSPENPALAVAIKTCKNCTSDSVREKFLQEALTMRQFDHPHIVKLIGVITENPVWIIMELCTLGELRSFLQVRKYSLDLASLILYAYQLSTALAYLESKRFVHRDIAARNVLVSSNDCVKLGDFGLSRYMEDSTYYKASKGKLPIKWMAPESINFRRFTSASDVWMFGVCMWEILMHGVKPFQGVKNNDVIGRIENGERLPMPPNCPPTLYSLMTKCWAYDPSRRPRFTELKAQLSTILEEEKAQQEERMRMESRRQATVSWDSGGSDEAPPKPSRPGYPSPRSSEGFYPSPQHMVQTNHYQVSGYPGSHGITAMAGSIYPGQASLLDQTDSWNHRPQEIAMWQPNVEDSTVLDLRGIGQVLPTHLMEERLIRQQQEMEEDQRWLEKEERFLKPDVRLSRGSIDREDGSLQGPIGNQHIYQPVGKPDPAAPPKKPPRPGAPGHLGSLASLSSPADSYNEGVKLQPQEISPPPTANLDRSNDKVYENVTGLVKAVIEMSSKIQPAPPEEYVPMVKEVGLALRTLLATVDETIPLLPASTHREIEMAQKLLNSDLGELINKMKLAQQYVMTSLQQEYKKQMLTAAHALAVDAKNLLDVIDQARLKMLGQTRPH

SMILES | composite z-score
CCO[C@H](c1cc(OC)cc([N+](=O)[O-])c1OC)[C@H](C)C=CCC(=O)OC | -0.361
COC(=O)[C@H](C)NC(=O)CCC1CC(OC(=O)NCCc2ccc(F)cc2)CC2(CCCC(COC(=O)NCc3cccc(C(F)(F)F)c3)O2)O1 (stereo partly specified) | 0.145
CCOC(=O)[C@H](CC(C)C)NC(=O)CCC1CC(OC(=O)NCc2ccc3c(c2)OCO3)CC2(CCCC(COC(=O)NCc3cccc(C(F)(F)F)c3)O2)O1 (stereo partly specified) | 0.201
COC(=O)[C@H](C)NC(=O)CCC1CC(OC(=O)NCc2ccc3c(c2)OCO3)CC2(CCCC(COC(=O)NCc3cccc(C(F)(F)F)c3)O2)O1 (stereo partly specified) | 0.587
C[C@@H](c1ccccc1)N1C(=O)[C@H]2[C@H]3[C@H](O)[C@H](O)CC(=NO[C@@H]4O[C@H](CO)[C@@H](O)[C@H](O)[C@H]4O)[C@H]3CC[C@H]2C1=O | -0.0492
CCc1cc2c(nc1CC)CCN(CCC(C)=NO[C@H](C)c1cn([C@H](CO)Cc3ccccc3)nn1)C2 | 0.119
O=C1C[C@@H](O)[C@@H](O)[C@@H]2[C@@H]3C(=O)N(Cc4ccccc4)C(=O)[C@@H]3CC[C@@H]12 | 0.0901
COc1ccc(O[C@H]2C=C[C@@H](c3ccccc3)O[C@@H]2CON=CC[C@@H]2C=C[C@H](OC(C)=O)[C@@H](COC(C)=O)O2)cc1 | 0.178
Cc1ccc(S(=O)(=O)n2c3ccccc3c3nnc(C(=O)c4ccccc4)nc32)cc1 | -0.0158
CCCNC(=O)OC[C@H]1O[C@H](CCON=C(C)CCC(=O)OC[C@H]2O[C@H](c3ccccc3)C=C[C@@H]2Oc2ccc(OC)cc2)C=C[C@@H]1Oc1ccc(OC)cc1 | -0.447
COC(=O)CC=C[C@@H](C)[C@H](OCc1cccc(-c2ccccc2)c1)C1CCCCC1 | -0.0125
O=C(NN=C1C[C@@H](O)[C@@H](O)[C@@H]2[C@@H]3C(=O)N(Cc4ccccc4)C(=O)[C@@H]3CC[C@@H]12)OCc1ccccc1 | -0.0741
COc1ccc(COC(=O)NN=C2C[C@@H](O)[C@@H](O)[C@@H]3[C@@H]4C(=O)N(Cc5ccccc5)C(=O)[C@@H]4CC[C@H]23)cc1 | 0.0115
COc1ccc(O[C@H]2C=C[C@@H](c3ccccc3)O[C@@H]2CON=C(C)CCC(=O)OC[C@H]2O[C@H](c3ccccc3)C=C[C@@H]2Oc2ccc(OC)cc2)cc1 | -0.204
CCCNC(=O)OC[C@H]1O[C@H](CCON=Cc2ccc(C(=O)N3[C@H](c4ccc(C)cc4)[C@@H](C)CC[C@H]3C(=O)OC)cc2)C=C[C@@H]1Oc1ccc(OC)cc1 | 0.315
CCOC(=O)CCN1C(=O)[C@H]2[C@H]3[C@H](O)[C@H](O)CC(=NNC(=O)OCc4ccccc4)[C@@H]3CC[C@H]2C1=O | 0.538
C[C@@H](c1ccccc1)N1C(=O)[C@H]2[C@H]3[C@H](O)[C@H](O)CC(=NOCc4ccccc4)[C@H]3CC[C@H]2C1=O | 0.0785
COC(=O)CC=C[C@@H](C)[C@@H](C=NOC[C@@H](O)[C@H]1O[C@@H]2OC(C)(C)O[C@@H]2[C@H]1O)NS(=O)(=O)c1ccc(C)cc1 | -0.196
O=C(NN=C1C[C@@H](O)[C@@H](O)[C@@H]2[C@@H]3C(=O)N(C4CCCCC4)C(=O)[C@@H]3CC[C@H]12)OCc1ccccc1 | -0.132
Cc1cc2c(nc1C)CCCCN2CC(C)ON=C[C@@H](C)[C@H](OCc1ccccc1)C(C)C (stereo partly specified) | -0.69
CCOC(=O)[C@H](CC(C)C)NC(=O)CCC1CC(OC(=O)NCc2cccc3ccccc23)CC2(CCCC(COC(=O)NCCC(C)C)O2)O1 (stereo partly specified) | -0.394
CC(C)CON=C1C[C@@H](O)[C@@H](O)[C@@H]2[C@@H]3C(=O)N(C[C@@H]4CCCO4)C(=O)[C@@H]3CC[C@@H]12 | 0.348
C=CC[C@@H]1C=C[C@H](ON=C(C)CCC(=O)OC[C@H]2O[C@H](c3ccccc3)C=C[C@@H]2Oc2ccc(OC)cc2)[C@@H](CO)O1 | 0.261
CO[C@@H]1COC(=O)CC=C[C@@H](C)[C@@H]2C=C[C@H](O)[C@@H](COC(=O)CC=C[C@H]1C)O2 | -0.649
COC(=O)[C@H](C)NC(=O)CCC1CC(OC(=O)NCc2cccc3ccccc23)CC2(CCCC(COC(=O)NCC(c3ccccc3)c3ccccc3)O2)O1 (stereo partly specified) | 0.713

Each molecule was assayed on Fibrinogen (Alexa647-labelled) (assay: Alexa647-fibrinogen binding to printed small molecules – biochemical, small-molecule microarray, 635/667 nm fluorescence, artefact control for SMM control-protein annotation, profiling panel (AID 1131;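 also: z-score merges 667 nm fluorescence with per-spot signal-to-noise over triplicate slides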)). Conditions: fibrinogen-A647 binding fluorescence, higher = more signal.

SMILES | composite z-score
CCN1C(=O)[C@@H]2[C@H]3C(=CC[C@@H]2C1=O)C1(OCCCO1)[C@H]1O[C@H]1[C@H]3O | 0.982
CCOC(=O)[C@H](Cc1ccccc1)NC(=O)CCC1CC(OC(=O)NCCc2ccc(F)cc2)CC2(CCCC(COC(=O)NCCc3ccccc3OC)O2)O1 (stereo partly specified) | 0.916
CCOC(=O)NN=C1C[C@@H](O)[C@@H](O)[C@@H]2[C@@H]3C(=O)N(c4cccc(Oc5ccccc5)c4)C(=O)[C@@H]3CC[C@H]12 | 0.641
CCCCC#C[C@@H]1C=C[C@H](Oc2ccc(C(=O)OC)cc2)[C@@H](COC(=O)OCC)O1 | 0.531
CCCNC(=O)OC[C@H]1O[C@H](CCON=C(C)CCN2CCc3nc(CC)c(CC)cc3C2)C=C[C@@H]1Oc1ccc(OC)cc1 | 0.564
CCC1=NOC(CCC2CC(OC(=O)NCc3cccc4c3OCO4)CC3(CCCC(COC(=O)NCCc4ccccc4OC)O3)O2)C1 (stereo unspecified) | 0.155
CO[C@@H]1COC(=O)CC=C[C@H](C)[C@H](OC)COC(=O)[C@H](C)NC(=O)CC=C[C@H]1C | -0.394
C#CCCCON=C1C[C@@H](O)[C@@H](O)[C@@H]2[C@@H]3C(=O)N(C(C)(C)C)C(=O)[C@@H]3CC[C@H]12 | 0.589
CCOC(=O)[C@H](Cc1ccccc1)NC(=O)CCC1CC(OC(=O)NCc2ccc3c(c2)OCO3)CC2(CCCC(COC(=O)NCCC(C)C)O2)O1 (stereo partly specified) | 0.894
COC(=O)CC=C[C@@H](C)[C@@H](C=NO[C@H](C)c1cn([C@H](CO)Cc2ccccc2)nn1)NS(=O)(=O)c1ccc(C)cc1 | 0.951
CCN1C(=O)[C@H]2[C@H]3[C@H](O)[C@H](O)CC(=O)[C@@H]3CC[C@H]2C1=O | 0.583
CCO[C@H](c1cc(OC)cc([N+](=O)[O-])c1OC)[C@H](C)C=CCC(=O)OC | -0.364
COC(=O)[C@H](C)NC(=O)CCC1CC(OC(=O)NCCc2ccc(F)cc2)CC2(CCCC(COC(=O)NCc3cccc(C(F)(F)F)c3)O2)O1 (stereo partly specified) | 0.563
CCOC(=O)[C@H](CC(C)C)NC(=O)CCC1CC(OC(=O)NCc2ccc3c(c2)OCO3)CC2(CCCC(COC(=O)NCc3cccc(C(F)(F)F)c3)O2)O1 (stereo partly specified) | -0.092
COC(=O)[C@H](C)NC(=O)CCC1CC(OC(=O)NCc2ccc3c(c2)OCO3)CC2(CCCC(COC(=O)NCc3cccc(C(F)(F)F)c3)O2)O1 (stereo partly specified) | 0.387
C[C@@H](c1ccccc1)N1C(=O)[C@H]2[C@H]3[C@H](O)[C@H](O)CC(=NO[C@@H]4O[C@H](CO)[C@@H](O)[C@H](O)[C@H]4O)[C@H]3CC[C@H]2C1=O | 0.318
CCc1cc2c(nc1CC)CCN(CCC(C)=NO[C@H](C)c1cn([C@H](CO)Cc3ccccc3)nn1)C2 | 0.408
O=C1C[C@@H](O)[C@@H](O)[C@@H]2[C@@H]3C(=O)N(Cc4ccccc4)C(=O)[C@@H]3CC[C@@H]12 | 0.547

SMILES | composite z-score
COc1ccc(O[C@H]2C=C[C@@H](c3ccccc3)O[C@@H]2CON=CC[C@@H]2C=C[C@H](OC(C)=O)[C@@H](COC(C)=O)O2)cc1 | 0.516
Cc1ccc(S(=O)(=O)n2c3ccccc3c3nnc(C(=O)c4ccccc4)nc32)cc1 | -1.08
CCCNC(=O)OC[C@H]1O[C@H](CCON=C(C)CCC(=O)OC[C@H]2O[C@H](c3ccccc3)C=C[C@@H]2Oc2ccc(OC)cc2)C=C[C@@H]1Oc1ccc(OC)cc1 | -0.467
COC(=O)CC=C[C@@H](C)[C@H](OCc1cccc(-c2ccccc2)c1)C1CCCCC1 | -0.14
O=C(NN=C1C[C@@H](O)[C@@H](O)[C@@H]2[C@@H]3C(=O)N(Cc4ccccc4)C(=O)[C@@H]3CC[C@@H]12)OCc1ccccc1 | 0.272
COc1ccc(COC(=O)NN=C2C[C@@H](O)[C@@H](O)[C@@H]3[C@@H]4C(=O)N(Cc5ccccc5)C(=O)[C@@H]4CC[C@H]23)cc1 | -0.519
COc1ccc(O[C@H]2C=C[C@@H](c3ccccc3)O[C@@H]2CON=C(C)CCC(=O)OC[C@H]2O[C@H](c3ccccc3)C=C[C@@H]2Oc2ccc(OC)cc2)cc1 | -0.218
CCCNC(=O)OC[C@H]1O[C@H](CCON=Cc2ccc(C(=O)N3[C@H](c4ccc(C)cc4)[C@@H](C)CC[C@H]3C(=O)OC)cc2)C=C[C@@H]1Oc1ccc(OC)cc1 | 0.88
CCOC(=O)CCN1C(=O)[C@H]2[C@H]3[C@H](O)[C@H](O)CC(=NNC(=O)OCc4ccccc4)[C@@H]3CC[C@H]2C1=O | 0.986
C[C@@H](c1ccccc1)N1C(=O)[C@H]2[C@H]3[C@H](O)[C@H](O)CC(=NOCc4ccccc4)[C@H]3CC[C@H]2C1=O | 0.823
COC(=O)CC=C[C@@H](C)[C@@H](C=NOC[C@@H](O)[C@H]1O[C@@H]2OC(C)(C)O[C@@H]2[C@H]1O)NS(=O)(=O)c1ccc(C)cc1 | -0.174
O=C(NN=C1C[C@@H](O)[C@@H](O)[C@@H]2[C@@H]3C(=O)N(C4CCCCC4)C(=O)[C@@H]3CC[C@H]12)OCc1ccccc1 | -0.195
Cc1cc2c(nc1C)CCCCN2CC(C)ON=C[C@@H](C)[C@H](OCc1ccccc1)C(C)C (stereo partly specified) | -2.1
CCOC(=O)[C@H](CC(C)C)NC(=O)CCC1CC(OC(=O)NCc2cccc3ccccc23)CC2(CCCC(COC(=O)NCCC(C)C)O2)O1 (stereo partly specified) | 0.123
CC(C)CON=C1C[C@@H](O)[C@@H](O)[C@@H]2[C@@H]3C(=O)N(C[C@@H]4CCCO4)C(=O)[C@@H]3CC[C@@H]12 | 0.222
C=CC[C@@H]1C=C[C@H](ON=C(C)CCC(=O)OC[C@H]2O[C@H](c3ccccc3)C=C[C@@H]2Oc2ccc(OC)cc2)[C@@H](CO)O1 | -1.43
CO[C@@H]1COC(=O)CC=C[C@@H](C)[C@@H]2C=C[C@H](O)[C@@H](COC(=O)CC=C[C@H]1C)O2 | -0.616
COC(=O)[C@H](C)NC(=O)CCC1CC(OC(=O)NCc2cccc3ccccc23)CC2(CCCC(COC(=O)NCC(c3ccccc3)c3ccccc3)O2)O1 (stereo partly specified) | 0.665
